KDM5B inh – blocks human KDM5B histone demethylase activity. Q9UGL1. KDM5B demethylase, FDH-coupled NADH fluorescence (FDH is formaldehyde dehydrogenase). Potency, µM (doses to about 57.7 µM), usual class: inhibitors. 2.6% of 220,000 active. AID 1347165; active = well fitted inhibition curve with a large enough effect; inconclusive = small, poorly fitted or top-dose-only effect; inactive = no such curve, though single readings can be large or run the other way; also: nearly all actives have a fitted effect of over 70% in size
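Here, H3K4me3 peptide (12.5 µM in substrate mix) is demethylated by KDM5BΔAP, 200 nM final, after 10 min compound exposure. Formaldehyde product is coupled through FDH (0.25 U/mL in mix) to NADH fluorescence; 30-min ΔRFU feeds dose-response curves.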
IP6K1 inhibitor – IP6K1 kinase inhibition; Q92551; IP6K1 kinase, ADP-Glo luminescence, 2 h; active compounds read low; activity change, % (series mostly up to about 58 µM); 0.81% of 140,000 active; AID 1645851; in the data active = activity change below about -25%
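ADP-Glo luminescence measures ADP made by human IP6K1 during a 2 h RT reaction with ATP/IP6 (mix at 1.3 mM/130 uM); top library doses 57.5 and 19.1 uM final.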
A number is an active result; i = inactive; ? = inconclusive; nt = no result shown. An excerpt weighted towards active compounds, which were near 2.7% of everything screened.

SMILES	KDM5B inh	IP6K1 inhibitor
Cc1cccc(OCC(=O)N2CCC(NC(=O)c3ccccc3)CC2)c1	i	nt
CC1(CCCCc2ccccc2)COc2ccc(C(=O)NC3CCC(O)CC3)cc2N1 (stereo unspecified)	40µM	i
O=C(c1cc(-c2cccs2)[nH]n1)N1CCN(c2ccccc2)CC1	i	nt
CN(C)C(=O)c1cc(-c2ccc(S(C)(=O)=O)cc2)c2cnn(C)c2n1	79µM	i
Cc1cn2nc(C(=O)Nc3ccc(F)c(F)c3)cc2c(N(C)Cc2ccccc2)n1	32µM	i
COC(=O)CNC(=O)c1ccc(C)cc1	i	nt
O=C(O)CCCCCCCCCc1cccs1	i	nt
O=C1CC2(CCN(C(=O)c3ccccc3F)CC2)Oc2ccccc21	25.1µM	i
COc1cc2ncnc(NCc3cc(F)ccc3F)c2cc1OC	i	nt
CN(C)C[C@@H]1CN(c2ncccn2)C[C@H]1NC(=O)c1cnccn1	25µM	i
COCC1CN(C(=O)c2nccn2C)CC12CCNCC2 (stereo unspecified)	25µM	i
COc1cccc(CN2CCCCCNC(=O)[C@@H]3CCC[C@@H]32)c1	20µM	i
Cc1ccc(-c2cc3c(=O)n(CCNC(=O)Cc4ccc(Cl)cc4)ccn3n2)cc1C	?	i
COc1ccccc1N1CCCc2ncc(C(=O)NCCc3ccccc3)cc21	?	i
Cc1ccc(CNC(=O)C2(CCO)CCN(c3ncccn3)C2)o1 (stereo unspecified)	28.2µM	i
Cc1nc(-c2cccnc2)sc1C(=O)Nc1ccccc1-c1cn2c(CN3CCOCC3)csc2n1	nt	i
COc1ccccc1-c1ccc(C(=O)N2CCC(C(=O)NCc3ccc(C(F)(F)F)cc3)CC2)cc1	nt	i
CC(C)c1nc2ccc(C(=O)NCCCN3CCN(c4ccc(F)cc4)CC3)cc2o1	i	i
COc1ccccc1-c1cc2[nH]ccc2c(C(=O)NCc2c(C)cc(C)[nH]c2=O)n1	i	i
Cn1ncc2c(C(=O)N3CCOCC3)cc(C(C)(C)C)nc21	i	i
CC1CCN(S(=O)(=O)N2CCC(C(=O)N3CCc4nc5cc[nH]n5c(=O)c4C3)CC2)CC1	?	i
CCOc1ccccc1CNC(=O)c1cc2c(N3CCCC3)nc(C)cn2n1	?	i
Cc1cccc(C)c1N1C(C(=O)OC(C)(C)C)=C(O)c2ccccc2S1(=O)=O	nt	i
COc1cccc(Nc2ccnc(N3CCN(C(=O)C4CC4)CC3)n2)c1	nt	i
COCCNC(=O)c1cc(C2CC2)nc2c1c(C1CCNC1)nn2C (stereo unspecified)	89.1µM	i
SMILES	KDM5B inh	IP6K1 inhibitor
Cc1cccc(CN2CCN(C(=O)c3cc(C4CC4)nn3-c3ccccc3)CC2)c1	i	nt
COc1ccc(CNC(=O)c2cc(-c3cccc(OC)c3)nc3c2cnn3C)cc1	nt	i
COc1ccc(OC)c(C2=NOC(C(=O)O)C2)c1 (stereo unspecified)	28.2µM	i
CN(C)c1ccc(CN2CCNc3cnc(-c4ccccc4)cc3C2)cc1	?	i
CC(=O)Nc1cccc(-c2cc3c(ccn3C)c(C(=O)NCc3c(C)cc(C)[nH]c3=O)n2)c1	14µM	i
COCCN1CCCCCC(O)c2cc(C(=O)NCCc3ccccc3)ccc21 (stereo unspecified)	i	i
O=C(Nc1ccccc1)c1ccc(CSc2ccc3c(c2)OCCCO3)cc1	i	nt
Cc1ncccc1C(=O)N1CCC(Oc2ccc(-c3noc(-c4ccccc4)n3)cc2)C1 (stereo unspecified)	i	i
CN1CC2(CCN(Cc3cccn3C)CC2)CC1C(=O)N1CCOCC1 (stereo unspecified)	16µM	i
Cc1ccc(CN2CCC(CNc3nccc(-c4ccccn4)n3)CC2)o1	28µM	i
O=C(O)Cn1ccc2cc(OCCc3cccc(-c4ccc(Cl)cc4)c3)cnc21	35µM	i
CCCCN1C=C(OC(=O)c2ccc(OC)cc2)c2ccccc2S1(=O)=O	i	nt
c1coc(-c2noc(CN3CCCC3c3nc(-c4ccncc4)no3)n2)c1 (stereo unspecified)	i	i
CCC(NC(=O)c1cc(OC)ccc1OC1CCN(C(C)=O)CC1)c1ccncc1 (stereo unspecified)	?	i
O=C(NCc1ccncc1)c1nc(-c2cccnc2)c2cnccn12	?	i
O=C(c1nc(-c2ccc(F)cc2)c2cnccn12)N1CCCC1	32µM	i
COc1ccc(F)cc1-c1cccc(C(=O)NCCNC(=O)c2cccnc2)c1	nt	i
CCN(Cc1ccncc1)C(=O)c1cc(-c2cnn(CC)c2)nc2cc(C)ccc12	28µM	i
COc1cccc(C(=O)NCCn2ccn3nc(-c4ccc(C)c(C)c4)cc3c2=O)c1	i	i
COc1ccc(Nc2ccc3c(n2)CN(Cc2ccc(F)cc2)C(=O)CO3)cn1	?	i
Cc1oc2ccc(O)c(CN(C)Cc3ccccc3)c2c1C(=O)Nc1cccc(C(F)(F)F)c1	?	i
Cc1ccc(S(=O)(=O)N2CCc3nc4cc[nH]n4c(=O)c3C2)cc1C	25µM	i
O=C(NC1CCCCC1)c1cc(-c2ccc(Br)cc2)nc2ccccc12	i	nt
Cc1ccccc1C(=O)NCc1nnc2cc(-c3nc(C4CC4)no3)ccn12	28.2µM	i
COc1cccc(-c2noc(CC3CCN(C(=O)c4ccccc4)CC3)n2)c1	i	i
SMILES	KDM5B inh	IP6K1 inhibitor
CCOCCNC(=O)C1CCN(C(=O)c2ccc(-c3cncnc3)cc2)CC1	nt	i
CCc1nc2c(=O)n(CC(=O)NCc3cccc(Cl)c3)nc(C)c2s1	i	i
CCOC(=O)C1CCN(C(=O)C2CCCN(Cc3cccc(-c4ccsc4)c3)C2)CC1 (stereo unspecified)	nt	i
O=C(c1ccc(F)cc1)N1CCN(c2ccc3nnc(-c4ccccc4)n3n2)CC1	nt	i
CC(C)c1ccc(C(=O)Nc2cc(C(F)(F)F)ccc2Cl)cc1	i	nt
COc1ccc(C(C)NC(=O)c2ccc(-c3ccc(N4CCSCC4)nc3)cc2)cc1 (stereo unspecified)	?	i
Cn1nc(C(C)(C)C)cc1C(=O)NNC(=O)c1ccc(C(F)(F)F)cc1	i	nt
CCc1noc(-c2ccn3c(CNC(=O)Cc4c[nH]c5ccccc45)nnc3c2)n1	?	i
COCCNc1ncccc1-c1noc([C@@H]2CCCN2Cc2ccc(C(=O)O)cc2)n1	35µM	i
Cn1cc(-c2cc(=O)c3ccnc(NCc4ccc5c(c4)OCO5)c3o2)cn1	31.6µM	i
CSc1ncccc1C(=O)NC1CC(c2cc(=O)[nH]c(N)n2)C1 (stereo unspecified)	i	i
COCCOC1CN(C2CCN(C(=O)c3ccc(OC)cc3)CC2)C12CCCCC2 (stereo unspecified)	i	i
C#CCNC(=O)c1ccc2nccn2c1	141µM	i
CN1CCN(c2ccc(-c3nccc4c(=O)cc(N5CCOCC5)oc34)cn2)CC1	?	i
O=C(NCc1cccnc1)c1cccnc1N1CC2CC(C1)[C@H]1CCCC(=O)N1C2 (stereo partly specified)	28µM	i
COc1ccc2oc(-c3ccc(NC(=O)c4ccc(C)cc4)cc3)nc2c1	i	nt
CCC(CO)Nc1nc2c(c(=O)n(C)c(=O)n2C)n1Cc1c(F)cccc1Cl (stereo unspecified)	i	nt
Cc1cccc(CN2CCNc3cnc(-c4ccccc4)cc3C2)c1	35.5µM	i
COC(=O)[C@@H]1Cc2c([nH]c3ccccc23)[C@H]2C[C@@H](NCCO)C[C@@H](c3ccc(F)cc3)N21	?	i
